For test [1], the target named is RAC-alpha serine/threonine-protein kinase (Homo sapiens) (UniProt P31749). Conditions: at 0.1 µM.
Test [2] has the same target. Conditions: at 1 µM.
Test [3] addresses RAC-beta serine/threonine-protein kinase (Homo sapiens) (UniProt P31751). Conditions: at 0.1 µM.
Test [4] has the same target. The settings on record: at 1 µM.
The target of test [5] is RAC-gamma serine/threonine-protein kinase (Homo sapiens) (UniProt Q9Y243). The settings on record: at 0.1 µM.
Test [6] shares this target. Conditions: at 1 µM.
In test [7] the target is G protein-coupled receptor kinase 6 (Homo sapiens) (UniProt P43250). Conditions: at 0.1 µM.
Test [8] shares this target. The settings on record: at 1 µM.
Test [9] has as its target T1, Rhodopsin kinase GRK7 (Homo sapiens) (UniProt Q8WTQ7).
T1 sequence (whole entry): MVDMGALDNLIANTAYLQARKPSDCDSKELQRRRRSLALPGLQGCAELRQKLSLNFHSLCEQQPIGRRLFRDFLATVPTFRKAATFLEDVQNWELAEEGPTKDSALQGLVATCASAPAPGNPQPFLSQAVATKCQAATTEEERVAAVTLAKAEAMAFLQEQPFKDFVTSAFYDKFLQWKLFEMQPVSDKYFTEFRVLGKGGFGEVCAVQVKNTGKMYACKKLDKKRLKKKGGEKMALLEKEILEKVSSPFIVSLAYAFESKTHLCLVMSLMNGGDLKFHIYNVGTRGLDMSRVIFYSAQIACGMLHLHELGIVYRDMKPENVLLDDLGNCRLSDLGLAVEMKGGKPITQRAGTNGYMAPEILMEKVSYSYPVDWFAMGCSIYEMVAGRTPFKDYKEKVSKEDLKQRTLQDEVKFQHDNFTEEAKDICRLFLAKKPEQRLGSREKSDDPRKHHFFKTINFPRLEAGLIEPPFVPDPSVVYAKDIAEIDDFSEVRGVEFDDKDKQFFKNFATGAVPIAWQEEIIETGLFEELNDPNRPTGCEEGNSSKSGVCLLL
The settings on record: at 0.1 µM.

The target in test [10] is T1, Rhodopsin kinase GRK7 (Homo sapiens). The settings on record: at 1 µM.
For test [11], the target named is Serine/threonine-protein kinase MRCK alpha (Homo sapiens) (UniProt Q5VT25). The settings on record: at 0.1 µM.
For test [12] the target is unchanged. Conditions: at 1 µM.
In test [13] the target is Serine/threonine-protein kinase MRCK beta (Homo sapiens) (UniProt Q9Y5S2). Conditions: at 0.1 µM.
Test [14] has the same target. Conditions: at 1 µM.
Test [15] concerns the target Ribosomal protein S6 kinase alpha-5 (Homo sapiens) (UniProt O75582). The settings on record: at 0.1 µM.
The target is the same in test [16]. Conditions: at 1 µM.
The target of test [17] is Ribosomal protein S6 kinase alpha-4 (Homo sapiens) (UniProt O75676). The settings on record: at 0.1 µM.
The target is the same in test [18]. The settings on record: at 1 µM.
The target of test [19] is Ribosomal protein S6 kinase beta-1 (Homo sapiens) (UniProt P23443). The settings on record: at 0.1 µM.
Test [20] shares this target. Conditions: at 1 µM.

Ribosomal protein S6 kinase beta-1 (Homo sapiens), sequence (P23443 whole entry, looked up): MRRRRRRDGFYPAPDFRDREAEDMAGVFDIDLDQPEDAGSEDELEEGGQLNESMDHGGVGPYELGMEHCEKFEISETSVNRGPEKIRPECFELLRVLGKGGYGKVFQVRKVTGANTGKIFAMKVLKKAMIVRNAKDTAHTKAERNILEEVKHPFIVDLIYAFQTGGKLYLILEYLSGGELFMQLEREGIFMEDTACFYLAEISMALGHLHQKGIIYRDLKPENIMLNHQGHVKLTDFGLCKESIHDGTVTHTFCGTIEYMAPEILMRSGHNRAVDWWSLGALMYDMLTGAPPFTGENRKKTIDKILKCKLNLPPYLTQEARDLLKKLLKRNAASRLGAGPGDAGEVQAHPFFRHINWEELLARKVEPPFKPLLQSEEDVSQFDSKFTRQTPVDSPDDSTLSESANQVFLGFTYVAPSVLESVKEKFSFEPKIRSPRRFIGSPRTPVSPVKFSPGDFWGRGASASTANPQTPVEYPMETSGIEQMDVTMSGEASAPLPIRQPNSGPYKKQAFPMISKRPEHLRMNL
Ribosomal protein S6 kinase alpha-5 (Homo sapiens), sequence (O75582 whole entry, looked up): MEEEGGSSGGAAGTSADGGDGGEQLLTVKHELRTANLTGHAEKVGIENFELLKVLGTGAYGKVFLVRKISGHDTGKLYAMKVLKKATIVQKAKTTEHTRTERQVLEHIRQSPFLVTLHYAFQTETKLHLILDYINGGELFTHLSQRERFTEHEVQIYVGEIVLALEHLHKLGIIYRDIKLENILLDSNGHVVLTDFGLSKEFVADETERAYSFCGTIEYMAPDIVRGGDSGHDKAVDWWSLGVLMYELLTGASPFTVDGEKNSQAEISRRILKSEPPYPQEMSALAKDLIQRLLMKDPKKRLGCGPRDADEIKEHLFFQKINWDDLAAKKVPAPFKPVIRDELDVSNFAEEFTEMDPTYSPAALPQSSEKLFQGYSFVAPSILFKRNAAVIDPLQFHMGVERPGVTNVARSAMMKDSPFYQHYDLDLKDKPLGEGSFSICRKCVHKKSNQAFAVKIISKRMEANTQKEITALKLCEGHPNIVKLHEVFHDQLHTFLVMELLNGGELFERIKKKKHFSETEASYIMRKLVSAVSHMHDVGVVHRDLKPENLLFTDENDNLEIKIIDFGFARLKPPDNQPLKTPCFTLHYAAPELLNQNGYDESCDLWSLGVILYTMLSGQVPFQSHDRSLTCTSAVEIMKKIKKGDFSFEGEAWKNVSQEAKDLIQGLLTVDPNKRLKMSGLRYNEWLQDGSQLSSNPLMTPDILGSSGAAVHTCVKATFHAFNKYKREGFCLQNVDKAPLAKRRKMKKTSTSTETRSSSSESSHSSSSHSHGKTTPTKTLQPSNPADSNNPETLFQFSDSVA
Serine/threonine-protein kinase MRCK beta (Homo sapiens), sequence (Q9Y5S2 whole entry): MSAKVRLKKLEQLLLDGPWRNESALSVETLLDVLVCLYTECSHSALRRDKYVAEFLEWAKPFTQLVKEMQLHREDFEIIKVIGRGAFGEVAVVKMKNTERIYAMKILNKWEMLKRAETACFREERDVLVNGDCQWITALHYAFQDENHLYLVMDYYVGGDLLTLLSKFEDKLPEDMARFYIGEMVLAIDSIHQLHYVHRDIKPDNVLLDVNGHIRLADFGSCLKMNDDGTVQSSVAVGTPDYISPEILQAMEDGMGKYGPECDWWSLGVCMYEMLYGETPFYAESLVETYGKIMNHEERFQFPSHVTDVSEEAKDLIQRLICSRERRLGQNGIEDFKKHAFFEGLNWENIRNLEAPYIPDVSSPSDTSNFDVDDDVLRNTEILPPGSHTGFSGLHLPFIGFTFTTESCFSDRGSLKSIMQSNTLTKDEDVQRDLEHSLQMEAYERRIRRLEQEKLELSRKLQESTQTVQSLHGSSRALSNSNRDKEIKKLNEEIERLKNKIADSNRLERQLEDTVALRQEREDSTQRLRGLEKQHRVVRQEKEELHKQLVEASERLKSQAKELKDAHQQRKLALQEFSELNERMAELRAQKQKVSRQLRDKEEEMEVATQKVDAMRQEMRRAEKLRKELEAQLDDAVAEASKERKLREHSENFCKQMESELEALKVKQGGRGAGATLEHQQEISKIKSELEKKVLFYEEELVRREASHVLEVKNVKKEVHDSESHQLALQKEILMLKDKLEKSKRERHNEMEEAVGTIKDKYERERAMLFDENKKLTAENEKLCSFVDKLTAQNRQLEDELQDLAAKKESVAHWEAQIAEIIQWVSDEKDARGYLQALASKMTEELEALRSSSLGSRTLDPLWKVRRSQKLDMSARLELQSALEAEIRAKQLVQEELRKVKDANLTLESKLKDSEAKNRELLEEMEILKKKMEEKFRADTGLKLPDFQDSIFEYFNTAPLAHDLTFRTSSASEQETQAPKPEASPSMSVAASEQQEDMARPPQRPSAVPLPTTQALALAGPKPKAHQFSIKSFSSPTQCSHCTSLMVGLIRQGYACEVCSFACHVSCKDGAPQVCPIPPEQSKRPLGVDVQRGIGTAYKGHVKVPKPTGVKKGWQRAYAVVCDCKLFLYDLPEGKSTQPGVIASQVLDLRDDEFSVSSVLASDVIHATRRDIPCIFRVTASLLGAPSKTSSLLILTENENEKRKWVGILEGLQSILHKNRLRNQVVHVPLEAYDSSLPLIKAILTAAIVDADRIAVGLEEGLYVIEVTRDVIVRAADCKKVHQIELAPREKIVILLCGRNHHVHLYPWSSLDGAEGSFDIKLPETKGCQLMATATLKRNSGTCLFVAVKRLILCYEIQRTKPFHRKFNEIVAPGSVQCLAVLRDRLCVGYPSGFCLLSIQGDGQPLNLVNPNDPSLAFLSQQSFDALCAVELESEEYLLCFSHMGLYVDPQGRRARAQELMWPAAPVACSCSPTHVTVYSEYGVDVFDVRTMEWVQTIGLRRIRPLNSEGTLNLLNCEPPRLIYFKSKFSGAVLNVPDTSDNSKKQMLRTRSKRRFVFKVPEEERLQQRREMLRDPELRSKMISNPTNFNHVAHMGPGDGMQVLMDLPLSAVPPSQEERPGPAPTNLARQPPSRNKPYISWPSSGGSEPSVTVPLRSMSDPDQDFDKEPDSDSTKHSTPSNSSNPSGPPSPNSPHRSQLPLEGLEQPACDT
RAC-alpha serine/threonine-protein kinase (Homo sapiens), sequence (P31749 whole entry): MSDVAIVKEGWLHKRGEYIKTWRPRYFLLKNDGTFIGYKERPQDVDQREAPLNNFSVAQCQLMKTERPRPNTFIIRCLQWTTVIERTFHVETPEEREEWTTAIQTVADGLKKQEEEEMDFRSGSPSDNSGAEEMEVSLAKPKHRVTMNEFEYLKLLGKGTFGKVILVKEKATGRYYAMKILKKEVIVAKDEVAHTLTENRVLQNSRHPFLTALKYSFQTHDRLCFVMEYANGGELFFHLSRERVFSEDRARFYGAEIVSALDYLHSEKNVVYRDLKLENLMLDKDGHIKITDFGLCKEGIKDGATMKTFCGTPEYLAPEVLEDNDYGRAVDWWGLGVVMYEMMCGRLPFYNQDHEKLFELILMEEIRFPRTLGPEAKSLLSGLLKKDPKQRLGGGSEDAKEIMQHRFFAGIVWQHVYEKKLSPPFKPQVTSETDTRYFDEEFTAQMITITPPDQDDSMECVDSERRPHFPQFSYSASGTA
RAC-gamma serine/threonine-protein kinase (Homo sapiens), sequence (Q9Y243 whole entry): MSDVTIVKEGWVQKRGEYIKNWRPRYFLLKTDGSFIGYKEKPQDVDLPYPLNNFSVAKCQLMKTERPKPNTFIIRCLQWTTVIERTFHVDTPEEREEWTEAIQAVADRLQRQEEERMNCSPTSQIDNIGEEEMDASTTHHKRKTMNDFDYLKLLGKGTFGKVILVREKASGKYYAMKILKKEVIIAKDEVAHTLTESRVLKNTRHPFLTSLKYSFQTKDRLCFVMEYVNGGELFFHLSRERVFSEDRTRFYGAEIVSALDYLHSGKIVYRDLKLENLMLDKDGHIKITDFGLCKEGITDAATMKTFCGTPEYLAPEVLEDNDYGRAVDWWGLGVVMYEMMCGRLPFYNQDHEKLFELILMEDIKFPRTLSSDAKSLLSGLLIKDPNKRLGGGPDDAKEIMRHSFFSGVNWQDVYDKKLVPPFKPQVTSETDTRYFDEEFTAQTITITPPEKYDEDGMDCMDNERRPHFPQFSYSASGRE
RAC-beta serine/threonine-protein kinase (Homo sapiens), sequence (P31751 whole entry): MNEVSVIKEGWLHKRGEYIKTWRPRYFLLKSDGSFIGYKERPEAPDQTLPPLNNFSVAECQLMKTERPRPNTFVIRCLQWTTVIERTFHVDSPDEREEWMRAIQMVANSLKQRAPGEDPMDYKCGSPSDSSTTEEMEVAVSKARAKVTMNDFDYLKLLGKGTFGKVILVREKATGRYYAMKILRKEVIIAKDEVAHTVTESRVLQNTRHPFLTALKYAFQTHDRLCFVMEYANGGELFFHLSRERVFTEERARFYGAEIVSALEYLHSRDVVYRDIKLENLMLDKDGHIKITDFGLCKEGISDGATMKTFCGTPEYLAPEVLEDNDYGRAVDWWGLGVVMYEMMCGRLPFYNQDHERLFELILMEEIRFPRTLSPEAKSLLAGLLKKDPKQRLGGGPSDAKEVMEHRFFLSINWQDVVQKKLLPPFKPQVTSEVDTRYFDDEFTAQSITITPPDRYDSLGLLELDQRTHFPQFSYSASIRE
G protein-coupled receptor kinase 6 (Homo sapiens), sequence (P43250 whole entry, looked up): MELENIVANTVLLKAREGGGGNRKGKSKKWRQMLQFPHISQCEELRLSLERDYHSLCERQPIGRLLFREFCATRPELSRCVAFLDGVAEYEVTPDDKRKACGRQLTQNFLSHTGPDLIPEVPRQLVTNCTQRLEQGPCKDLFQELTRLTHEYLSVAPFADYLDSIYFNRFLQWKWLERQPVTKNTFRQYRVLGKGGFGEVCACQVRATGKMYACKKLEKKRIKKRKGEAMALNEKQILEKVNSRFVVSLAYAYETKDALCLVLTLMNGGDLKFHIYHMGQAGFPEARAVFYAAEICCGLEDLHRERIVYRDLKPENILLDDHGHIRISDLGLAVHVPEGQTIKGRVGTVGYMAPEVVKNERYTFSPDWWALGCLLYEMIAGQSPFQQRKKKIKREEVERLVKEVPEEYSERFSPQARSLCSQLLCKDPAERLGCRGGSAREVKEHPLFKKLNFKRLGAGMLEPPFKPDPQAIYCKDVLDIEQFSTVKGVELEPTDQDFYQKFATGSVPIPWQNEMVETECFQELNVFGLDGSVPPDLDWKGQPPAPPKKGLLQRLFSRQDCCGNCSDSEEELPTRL

As usually defined, the inhibition is the relative decrease from the control value, in per cent. Regarding `Nc1nc(-c2ccc3c(c2)C(=Cc2cc(Br)c(O)c(Br)c2)C(=O)N3)cs1`, the inhibition in test [1] is -2.07%; in [2], -1.22%; in [3] it was -2.78%; in test [4], -0.83%; in test [5], -2.54%; in [6] it was -0.36%. Besides, the inhibition in [7] is 0.91%; in test [8], 10.7%; in test [9] it was -6.85%; in test [10], 22.8%; in test [11], -0.3%; in [12], -1.5%. Also, the inhibition is 0.42% in [13]; 0.83% in test [14]; -1.16% in [15]; 0.13% in test [16]; -1.47% in test [17]; -0.48% in [18]. Further, the inhibition in [19] is -1.65%; in [20], 1.12%.

For the compound `CCc1cccc(NC(=O)Nc2ccc(Oc3ccc4nc(NC(=O)OC)[nH]c4c3)cc2)c1`, the inhibition was 1.36% in [1]; 0.06% in test [2]; 1.23% in [3]; 1.45% in [4]; 2.78% in test [5]; -0.71% in [6]. Besides, the inhibition in [7] worked out at 2.37%; in test [8], 2.68%; in test [9], 4.8%; in test [10], 15.6%; in test [11], 1.75%; in test [12] it was 2.04%. For the same compound, the inhibition is 0.03% in test [13]; 0.65% in test [14]; -4.58% in test [15]; -1.65% in test [16]; 1.22% in test [17]; 1.3% in test [18]. In addition, the inhibition in test [19] came to 4.31%; in test [20] it was 5.19%.

In the case of `CNC(=O)c1cncc(/C=C/c2c(Cl)cccc2Cl)c1`, the inhibition in test [1] is -2.98%; in test [2], -2.11%; in test [3] it was -2.93%; in test [4], -2.77%; in test [5], -3.04%; in test [6], 0.11%. Also, the inhibition came to 3.3% in test [7]; 4.35% in [8]; 10.6% in test [9]; 8.22% in test [10]; 4.22% in test [11]; 1.78% in [12]. The inhibition in test [13] amounted to 0.12%; in test [14], 0.52%; in [15], 0.58%; in test [16], 1.1%; in test [17] it was 2.15%; in [18] it was 3.75%. The inhibition was 1.85% in test [19] and 2.12% in test [20].

For the compound `CCn1c(-c2nonc2N)nc2ccncc21`, the inhibition is 0.31% in [1]; 0.51% in test [2]; 0.98% in test [3]; 1.01% in test [4]; -0.4% in test [5]; -0.73% in test [6]. Besides, the inhibition is 0.85% in test [7]; -3.7% in test [8]; 0.19% in [9]; 2.02% in [10]; 1.72% in test [11]; 1.13% in test [12]. Further, the inhibition in test [13] stood at 0.86%; in test [14], 0.41%; in [15], 1.63%; in test [16], 2.9%; in test [17] it was 0.33%; in test [18] it was 2.82%. Also, the inhibition came out at 1.28% in test [19] and 3.8% in [20].

Take `COc1cc2ncn(-c3cc(OCc4ccccc4Cl)c(C(N)=O)s3)c2cc1OC`: the inhibition in test [1] was -1.2%; in [2] it was -0.21%; in test [3] it was -0.21%; in test [4], 0.92%; in test [5], 1.15%; in [6] it was -1.17%. Further, the inhibition in test [7] was 2.37%; in [8] it was 5.7%; in test [9], -0.82%; in [10], 9.44%; in test [11], -0.28%; in [12], 2.18%. The inhibition in [13] is 0.86%; in [14] it was 1.67%; in [15], -5.34%; in [16] it was -5.25%; in test [17], 0.79%; in [18], 3.02%. In addition, the inhibition in test [19] was 0.47%; in test [20] it was 0.64%.

For the compound `COc1ccc(-c2ccncc2)cc1C(N)=O`, the inhibition is 0.88% in test [1]; -0.34% in [2]; 0.41% in [3]; 2.06% in [4]; 1.15% in [5]; 2.9% in test [6]. For the same compound, the inhibition in test [7] was determined as 5.49%; in [8], 5.53%; in test [9] it was 9.86%; in test [10], 2.23%; in test [11] it was 3.16%; in [12], 6.38%. For the same compound, the inhibition is -0.49% in test [13]; 2.83% in test [14]; 9.33% in test [15]; 10.5% in [16]; 2.85% in test [17]; 5.28% in test [18]. For the same compound, the inhibition in [19] was 1.79%; in test [20], 4.79%.

Values taken from ChEMBL document CHEMBL1961873, “Compounds: GSK PKIS; Assays: Nanosyn kinase panel” (2012).
